# Measurements: PubChem BioAssay (NCI)
# Values joined by “and” are separate entries in the source; they are usually repeats but may differ in a detail not shown here. Equal values may be shown once. Compounds without any hit were thinned out: in the full panel of roughly 83,000, 20% have a hit.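 The endpoint reported here, percent growth, reads 100 for growth as untreated, 0 for no net growth and -100 for all cells dead.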 Active and inactive are the calls of the source. How the source made its calls: active means growth percent below 10; inactive means the rest.
# Tested on: HL-60(TB) leukemia
# Test: NCI-60 one-dose screen, 48 h (100 = growth as untreated, 0 = no growth, -100 = all killed)
# Details: 10 µM unless noted
row,Compound,growth
1,Cc1cc(C)cc(S(=O)(=O)n2ccc(-c3ccc4c(c3)CCC(C)(C)O4)n2)c1,99.8% (inactive)
2,CC#Cc1nc2ccccc2c(=O)[nH]1,11.4% (inactive)
3,c1cc(N2CCCC2)c2nc(-c3[nH]ncc3Nc3ncnc4[nH]ccc34)[nH]c2c1,-15.9% (active)
4,COc1cc(-c2nn(C)nc2-c2cc3ccccc3s2)cc(OC)c1OC,-3.84% (active)
5,Cc1ccc(N2CCN(C(C)C(N)=O)CC2)cc1 (centres undefined),158% (inactive)
6,C[C@H](C(=O)N[C@@H](Cc1ccc(-c2ccccc2)cc1)C(=O)NC1CC(C)(C)N(C)C(C)(C)C1)c1ccc(-c2ccccc2)c(F)c1,-61.2% (active)
7,COC(=S)SCN(CSC(=S)OC)c1ccc(Cl)cc1,90.4% (inactive)
8,Fc1ccc(Nc2nc(NCCNc3ccnc4cc(Cl)ccc34)nc(N3CCOCC3)n2)cc1,-6.82% (active)
9,CCOC(=O)CSc1ncnc2c1c(-c1ccccc1)c(-c1ccccc1)n2-c1ccc(C)cc1,55.9% (inactive)
10,O=C(CCc1nnc2sc(COc3ccccc3)nn12)c1nc2ncccc2[nH]1,117% (inactive)
11,Cc1cc(C(=O)NN)c(C#N)c(=O)[nH]1,111% (inactive)
12,O=c1cc(-c2cccnc2)oc2c1ccc1ccccc12,83.4% (inactive)
13,C(=N\OCCc1ccccc1)/c1ccccn1,99.3% (inactive) and 85.5% (inactive)
14,N#C/C(=C\c1ccc2c(c1)OCO2)n1nnc2cc(F)c(F)cc21,38.6% (inactive)
15,O=c1ccn(-c2ncnc3nc[nH]c23)cc1,92.7% (inactive)
16,Cc1ccc(C(=O)Nc2ccccc2C(=O)N/N=C(\c2ccccc2)c2ccccn2)cc1,2.36% (active)
17,COc1cc(-c2cncn2-c2ccc(-c3nc4ccc(F)cc4s3)cc2)ccc1F,53.1% (inactive)
18,Nc1ccc2c(O)cc(S(=O)(=O)O)cc2c1,89.8% (inactive) and 67% (inactive)
19,COC(=O)/C(CCC=C(C)C)=C1\[C@@H](OC(C)=O)C[C@@]2(C)[C@H]1C[C@@H](O)[C@H]1[C@@]3(C)CC[C@H](NC(=O)c4cnccn4)[C@@H](C)[C@@H]3CC[C@@]12C,99.5% (inactive)
20,N=C(N)c1ccc(-c2ccc(/C=C/c3ccccc3)s2)cc1,-39.5% (active)

row,Compound,growth
1,N#Cc1c(-c2ccc(O)cc2)c2c(N)nn(-c3ccccc3)c2[nH]c1=O,102% (inactive)
2,CCOC(=O)c1cc(C(=O)c2ccc(OC)c(OC)c2)n2ccc(-c3ccccn3)cc12,110% (inactive)
3,Cc1ccc(=O)[nH]n1,99.9% (inactive) and 102% (inactive)
4,CN1C(=O)NC(c2ccc(Cl)cc2)(c2ccc(Cl)cc2)C1=O,78.2% (inactive)
5,CC[C@@H](C(=O)[C@H](C)[C@H](O)[C@@H](C)[C@H]1O[C@H]([C@@H](CC)C(=O)O)CC[C@H]1C)C1O[C@]2(C=C[C@@H](O)[C@]3(CC[C@@](C)([C@H]4CC[C@](O)(CC)[C@H](C)O4)O3)O2)[C@H](C)C[C@@H]1C (some centres undefined),-36.8% (active)
6,CCOc1ccc2cc(-c3nn(CC4CCNCC4)c4ncnc(N)c34)ccc2c1,98.1% (inactive) and 19.7% (inactive)
7,N#CC1c2ccccc2C=CN1C(=O)CCCl (centres undefined),65.5% (inactive)
8,COc1cc(/C=C/C(=O)Nc2cccnc2Nc2cc(OC)c(OC)c(OC)c2)cc(OC)c1OC,89.1% (inactive)
9,CCOC(=O)c1c2c(n3ccc(C)cc13)C(=O)c1ccccc1C2=O,76.1% (inactive)
10,Cc1ccc(-c2csc(NC(=O)CN3CCN(c4cc5c(cc4F)c(=O)c(C(=O)O)cn5C4CC4)CC3)n2)cc1,-56.3% (active)
11,COc1cc(/C=C/C(=O)c2c(C)nc3ccccc3c2/C=C/c2ccccc2)cc(OC)c1OC,-6.84% (active)
12,C=CCNc1nnc(C)s1,139% (inactive)
13,Cc1cc2c(F)c(Oc3ncnn4cc(OC[C@@H](C)OC(=O)[C@H](C)N)c(C)c34)ccc2[nH]1,12.6% (inactive)
14,C#Cc1nc2ccccc2c(=O)[nH]1,-42.4% (active)
15,COc1ccc(C(=O)C2C(c3ccc(OC)cc3)CN(C)C23C(=O)Nc2ccccc23)cc1 (centres undefined),99.1% (inactive)
16,O=[N+]([O-])c1ccccc1N(S(=O)(=O)c1ccccc1)S(=O)(=O)c1ccccc1,5.52% (active) and 108% (inactive)
17,CC(=O)c1ccc(NC(=O)Nc2ccc(S(=O)(=O)Nc3ccc(Cl)nn3)cc2)cc1,109% (inactive)
18,CCOc1ccc(NC2=C(Cl)C(=O)c3ccccc3C2=O)cc1,32% (inactive)
19,CC1=NN(c2nc(SCC(=O)Nc3nc4ccc(C)cc4s3)nc(-c3ccccc3)c2C#N)C(=O)C1,111% (inactive)
